This note sets out measurements from the supplement of paper PMC10849652.

Experiment in all cases: log2 fold change, soluble protein after heating vs DMSO (PISA); higher = thermal stabilisation; K562 cells, 10 uM, 30 min; active = over 0.2 and 3.5 SD of the protein, either way, in both replicates (recomputed)
Compound in assay [1]: NC(=O)Nc1cc(-c2cccc(F)c2)sc1C(=O)N[C@H]1CCCNC1
An outline of the steps:
(§1)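 K562 cells at 2×10^6 cells/mL were treated for 30 min with 10 μM compound, and aliquots were heated for 3 min over 48°C-58°C before pooling. Extraction used PBS with 0.5% NP-40 at 4°C, and soluble protein was the supernatant after 21,000xg for 90 min, measured by TMTpro 16plex LC-MS/MS with channel sums equalised. Thermal stability values, relative to control samples and from duplicates, are log2 fold changes.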

Compound in assay [2]: NC(=O)c1cnc(N[C@@H]2CCCC[C@@H]2N)nc1Nc1cccc(-n2nccn2)c1
In short, it runs like this:
as §1

Compound in assay [3]: NC1(c2ccc(-c3nc4ccn5c(=O)[nH]nc5c4cc3-c3ccccc3)cc2)CCC1
In short, it runs like this:
as §1

Compound in assay [4]: NCC(=O)Nc1ccc(-n2nc(C(F)(F)F)cc2-c2ccc3c(ccc4ccccc43)c2)cc1
An outline of the steps: as §1

Compound in a further assay: Nc1ccccc1NC(=O)c1ccc(CNC(=O)OCc2cccnc2)cc1 [entinostat]
In short, it runs like this: as §1

Compound in the next assay: O=C(CCCCCCC(=O)Nc1ccccc1)NO [vorinostat]
An outline of the steps:
as §1

Compound in another assay: O=C(CCCCCCNC(=O)c1cnc(N(c2ccccc2)c2ccccc2Cl)nc1)NO [citarinostat]
In short, it runs like this:
as §1

Compound in the next assay: O=C(O)c1ccc2c(c1)nc(Nc1cccc(Cl)c1)c1ccncc12 [silmitasertib]
In short, it runs like this: as §1

Compound in assay [5]: O=C1NC(=O)C(c2cnc3ccccn23)=C1c1cn2c3c(cc(F)cc13)CN(C(=O)N1CCCCC1)CC2
An outline of the steps:
as §1

Compound in assay [6]: c1cc(OCCN2CCCCC2)cc(-c2n[nH]c3ccc(-c4nnc[nH]4)cc23)c1
An outline of the steps: as §1

Of roughly 7,900 targets only a part is listed; those with a hit were picked by preference. About 0.6% of all pairs of compound and target were hits. Values without a mark were called inactive.

UniProt Q9Y6J9, sequence (Q9Y6J9 whole entry, looked up): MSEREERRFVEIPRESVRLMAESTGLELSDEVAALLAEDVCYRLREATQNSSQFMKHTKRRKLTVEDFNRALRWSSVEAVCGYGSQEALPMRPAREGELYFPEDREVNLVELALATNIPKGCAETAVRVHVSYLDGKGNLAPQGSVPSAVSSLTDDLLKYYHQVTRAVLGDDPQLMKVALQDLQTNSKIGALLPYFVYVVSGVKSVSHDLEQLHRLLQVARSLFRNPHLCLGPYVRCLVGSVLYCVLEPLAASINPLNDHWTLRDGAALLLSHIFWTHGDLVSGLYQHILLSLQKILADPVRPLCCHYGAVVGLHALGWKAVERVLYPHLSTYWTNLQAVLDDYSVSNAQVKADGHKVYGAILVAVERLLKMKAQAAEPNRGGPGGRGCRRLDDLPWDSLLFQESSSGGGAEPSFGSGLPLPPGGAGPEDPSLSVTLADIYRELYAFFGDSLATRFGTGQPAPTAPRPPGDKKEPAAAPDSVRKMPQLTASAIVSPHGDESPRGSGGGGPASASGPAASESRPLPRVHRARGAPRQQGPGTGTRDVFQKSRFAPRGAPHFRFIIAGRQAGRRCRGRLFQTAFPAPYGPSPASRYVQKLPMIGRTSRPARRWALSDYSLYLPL
UniProt O15400, sequence (O15400 whole entry, looked up): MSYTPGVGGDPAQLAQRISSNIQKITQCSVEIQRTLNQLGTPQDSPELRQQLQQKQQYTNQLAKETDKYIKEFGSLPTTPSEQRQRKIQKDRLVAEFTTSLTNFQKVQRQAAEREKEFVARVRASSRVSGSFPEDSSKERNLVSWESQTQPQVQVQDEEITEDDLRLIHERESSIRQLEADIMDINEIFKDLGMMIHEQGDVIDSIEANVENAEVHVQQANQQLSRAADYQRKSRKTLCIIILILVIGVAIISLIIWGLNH
UniProt Q9H5Q4, sequence (Q9H5Q4 whole entry, looked up): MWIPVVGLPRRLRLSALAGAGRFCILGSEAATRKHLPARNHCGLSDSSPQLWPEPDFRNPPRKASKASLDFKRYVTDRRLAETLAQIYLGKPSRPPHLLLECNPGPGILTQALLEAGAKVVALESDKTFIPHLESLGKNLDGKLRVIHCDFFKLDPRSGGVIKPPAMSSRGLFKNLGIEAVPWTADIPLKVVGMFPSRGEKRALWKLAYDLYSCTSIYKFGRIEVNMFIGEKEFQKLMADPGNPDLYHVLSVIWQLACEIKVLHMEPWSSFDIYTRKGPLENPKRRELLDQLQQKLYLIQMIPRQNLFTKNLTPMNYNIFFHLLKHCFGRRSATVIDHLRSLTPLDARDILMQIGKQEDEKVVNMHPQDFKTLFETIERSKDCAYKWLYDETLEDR
UniProt Q9BWG4, sequence (Q9BWG4 whole entry, looked up): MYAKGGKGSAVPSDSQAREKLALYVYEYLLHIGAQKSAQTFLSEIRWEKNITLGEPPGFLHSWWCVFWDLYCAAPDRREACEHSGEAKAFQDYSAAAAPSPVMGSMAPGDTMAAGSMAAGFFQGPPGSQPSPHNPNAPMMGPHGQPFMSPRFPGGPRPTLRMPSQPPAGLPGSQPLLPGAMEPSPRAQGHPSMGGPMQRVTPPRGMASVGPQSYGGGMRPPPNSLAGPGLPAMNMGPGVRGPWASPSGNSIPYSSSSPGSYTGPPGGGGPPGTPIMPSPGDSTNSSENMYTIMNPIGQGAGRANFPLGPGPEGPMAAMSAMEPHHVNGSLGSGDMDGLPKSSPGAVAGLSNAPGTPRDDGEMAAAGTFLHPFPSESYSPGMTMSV
UniProt O76062, sequence (O76062 whole entry, looked up): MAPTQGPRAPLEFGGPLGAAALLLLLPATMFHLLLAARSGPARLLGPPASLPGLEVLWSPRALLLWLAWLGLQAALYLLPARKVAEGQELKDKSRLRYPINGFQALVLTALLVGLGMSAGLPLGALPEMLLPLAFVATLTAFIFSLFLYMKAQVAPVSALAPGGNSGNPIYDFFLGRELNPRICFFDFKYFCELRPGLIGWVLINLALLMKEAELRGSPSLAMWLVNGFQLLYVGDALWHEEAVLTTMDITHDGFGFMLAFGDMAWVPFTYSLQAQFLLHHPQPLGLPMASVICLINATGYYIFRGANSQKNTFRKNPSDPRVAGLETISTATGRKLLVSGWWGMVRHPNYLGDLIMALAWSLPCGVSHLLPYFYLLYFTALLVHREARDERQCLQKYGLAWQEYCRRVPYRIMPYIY
UniProt O60271, sequence (O60271 whole entry, looked up): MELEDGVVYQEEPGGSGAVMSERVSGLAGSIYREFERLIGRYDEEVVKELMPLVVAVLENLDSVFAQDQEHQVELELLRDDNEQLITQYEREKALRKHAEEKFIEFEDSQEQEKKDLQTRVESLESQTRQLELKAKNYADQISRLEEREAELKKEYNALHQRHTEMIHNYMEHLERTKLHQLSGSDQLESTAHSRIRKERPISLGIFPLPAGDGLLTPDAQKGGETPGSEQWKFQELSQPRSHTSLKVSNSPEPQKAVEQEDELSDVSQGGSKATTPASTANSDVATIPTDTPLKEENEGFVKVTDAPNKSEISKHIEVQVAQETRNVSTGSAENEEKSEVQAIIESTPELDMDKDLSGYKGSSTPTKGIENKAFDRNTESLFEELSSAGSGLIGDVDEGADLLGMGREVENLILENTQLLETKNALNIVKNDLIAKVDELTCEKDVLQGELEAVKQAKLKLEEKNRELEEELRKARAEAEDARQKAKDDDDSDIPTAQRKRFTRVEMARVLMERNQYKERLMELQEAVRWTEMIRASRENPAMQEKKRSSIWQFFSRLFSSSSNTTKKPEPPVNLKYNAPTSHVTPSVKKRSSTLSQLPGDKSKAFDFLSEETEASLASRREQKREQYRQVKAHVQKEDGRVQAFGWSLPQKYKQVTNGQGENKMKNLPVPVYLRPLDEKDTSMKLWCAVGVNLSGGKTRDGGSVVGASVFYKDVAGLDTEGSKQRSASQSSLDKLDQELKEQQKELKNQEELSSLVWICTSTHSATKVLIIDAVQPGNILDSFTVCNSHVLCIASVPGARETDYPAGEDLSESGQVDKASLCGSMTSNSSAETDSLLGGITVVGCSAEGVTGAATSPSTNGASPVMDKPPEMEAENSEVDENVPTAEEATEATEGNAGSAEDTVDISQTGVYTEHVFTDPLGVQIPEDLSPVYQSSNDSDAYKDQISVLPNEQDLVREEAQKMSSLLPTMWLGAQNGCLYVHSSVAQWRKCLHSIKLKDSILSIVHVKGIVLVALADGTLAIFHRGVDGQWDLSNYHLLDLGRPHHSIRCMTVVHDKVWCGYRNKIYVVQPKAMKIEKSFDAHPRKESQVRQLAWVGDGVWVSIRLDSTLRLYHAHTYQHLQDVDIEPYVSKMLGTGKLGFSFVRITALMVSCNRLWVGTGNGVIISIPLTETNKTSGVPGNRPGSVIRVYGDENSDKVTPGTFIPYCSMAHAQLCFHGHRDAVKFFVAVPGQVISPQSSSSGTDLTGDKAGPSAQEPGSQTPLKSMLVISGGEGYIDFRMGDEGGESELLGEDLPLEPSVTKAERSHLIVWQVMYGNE
UniProt P23497, sequence (P23497 whole entry, looked up): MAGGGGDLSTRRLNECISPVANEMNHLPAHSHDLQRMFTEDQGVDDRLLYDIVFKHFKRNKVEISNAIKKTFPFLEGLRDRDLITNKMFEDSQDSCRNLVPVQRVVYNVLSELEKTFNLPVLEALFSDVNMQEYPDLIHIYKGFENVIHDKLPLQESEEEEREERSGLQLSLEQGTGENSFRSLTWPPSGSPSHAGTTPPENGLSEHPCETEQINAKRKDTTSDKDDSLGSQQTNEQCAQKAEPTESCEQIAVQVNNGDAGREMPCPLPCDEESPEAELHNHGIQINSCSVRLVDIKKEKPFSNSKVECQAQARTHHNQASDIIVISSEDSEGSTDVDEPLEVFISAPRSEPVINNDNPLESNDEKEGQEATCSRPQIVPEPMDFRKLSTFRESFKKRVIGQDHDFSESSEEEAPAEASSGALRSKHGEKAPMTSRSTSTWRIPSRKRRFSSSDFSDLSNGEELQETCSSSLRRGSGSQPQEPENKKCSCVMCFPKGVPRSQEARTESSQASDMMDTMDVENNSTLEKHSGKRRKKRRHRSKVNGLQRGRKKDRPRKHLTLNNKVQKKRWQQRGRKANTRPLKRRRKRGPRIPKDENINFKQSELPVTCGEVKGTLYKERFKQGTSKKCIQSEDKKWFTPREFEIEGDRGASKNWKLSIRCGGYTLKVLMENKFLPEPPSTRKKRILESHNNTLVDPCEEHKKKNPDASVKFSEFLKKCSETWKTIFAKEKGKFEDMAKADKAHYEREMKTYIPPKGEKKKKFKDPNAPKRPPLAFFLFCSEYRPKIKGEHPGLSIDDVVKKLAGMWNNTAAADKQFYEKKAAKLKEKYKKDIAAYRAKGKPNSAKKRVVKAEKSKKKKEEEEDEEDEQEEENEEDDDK
UniProt Q969X1, sequence (Q969X1 whole entry, looked up): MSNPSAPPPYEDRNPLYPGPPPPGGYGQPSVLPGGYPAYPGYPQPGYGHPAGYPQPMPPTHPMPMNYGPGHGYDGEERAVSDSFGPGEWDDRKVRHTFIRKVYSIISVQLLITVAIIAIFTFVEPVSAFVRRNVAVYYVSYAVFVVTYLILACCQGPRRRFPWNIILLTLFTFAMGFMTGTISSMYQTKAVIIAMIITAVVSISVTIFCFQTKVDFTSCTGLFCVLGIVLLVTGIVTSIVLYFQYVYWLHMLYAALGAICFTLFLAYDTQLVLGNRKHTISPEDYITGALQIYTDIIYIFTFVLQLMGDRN
UniProt Q9NRS6, sequence (Q9NRS6 whole entry, looked up): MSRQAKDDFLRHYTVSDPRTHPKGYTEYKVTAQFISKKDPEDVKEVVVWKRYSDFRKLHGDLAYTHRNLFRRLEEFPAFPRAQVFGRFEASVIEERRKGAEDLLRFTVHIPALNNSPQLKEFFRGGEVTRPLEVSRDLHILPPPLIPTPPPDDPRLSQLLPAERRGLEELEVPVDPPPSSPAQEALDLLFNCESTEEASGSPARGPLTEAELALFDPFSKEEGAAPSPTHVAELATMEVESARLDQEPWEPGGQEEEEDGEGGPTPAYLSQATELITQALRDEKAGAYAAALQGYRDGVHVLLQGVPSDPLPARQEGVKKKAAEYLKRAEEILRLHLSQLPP

On to SSX2 (UniProt Q16385), for which the log2 fold change is -0.049 in assay [1]; -0.094 in [2]; -0.02 in [3]; -0.057 in assay [4]; -0.054 in the assay with entinostat; -0.022 with vorinostat. Also, the log2 fold change is -0.025 with citarinostat, 0.011 in the assay with silmitasertib, -0.098 in assay [5] and 0.033 in assay [6].
In the case of TFB2M (UniProt Q9H5Q4), the log2 fold change in assay [1] was -0.029; in [2] it was -0.066; in [3] it was -0.187; in assay [4], -0.066; with entinostat it was 0.054; in the assay with vorinostat it was 0.027. Further, the log2 fold change in the assay with citarinostat was 0.01; with silmitasertib, 0.046; in assay [5], -0.024; in assay [6] it was 0.003.
Regarding SNX15 (UniProt Q9NRS6), the log2 fold change is 0.106 in [1]; -0.135 in assay [2]; -0.048 in assay [3]; -0.133 in assay [4]; 0.061 with entinostat; 0.436 (active) with vorinostat. Moreover, the log2 fold change was 0.113 with citarinostat, 0.276 with silmitasertib and -0.073 in assay [6].
For the target TBCD (UniProt Q9BTW9), the log2 fold change is 0.003 in assay [1]; -0.057 in assay [2]; -0.146 in [3]; -0.03 in assay [4]; 0.03 with entinostat; -0.013 in the assay with vorinostat. Also, the log2 fold change was 0.028 in the assay with citarinostat, 0.039 with silmitasertib, -0.001 in assay [5] and -0.063 in [6].
As for TMBIM1 (UniProt Q969X1), the log2 fold change in assay [1] was 0.079; in [2], -0.229; in assay [3], -0.008; in [4], -0.259; with entinostat, 0.062; in the assay with vorinostat, -0.034. For the same target, the log2 fold change with citarinostat is -0.208; with silmitasertib, 0.067; in assay [5], -0.149; in assay [6], 0.021.
On to SMAD2 (UniProt Q15796), for which the log2 fold change in assay [1] is -0.184; in [2], -0.064; in [3] it was 0.005; in [4] it was -0.039; with entinostat, -0.103; with vorinostat, -0.051. Besides, the log2 fold change was 0.034 in the assay with citarinostat, -0.073 in the assay with silmitasertib, 0.009 in assay [5] and -0.018 in [6].
SUN2 (UniProt Q9UH99): the log2 fold change was 0.002 in [1]; 0.011 in assay [2]; -0.054 in assay [3]; -0.03 in assay [4]; 0.054 with entinostat; 0.018 in the assay with vorinostat. Further, the log2 fold change with citarinostat is 0.019; with silmitasertib, 0.007; in assay [5] it was 0.097; in assay [6], -0.087.
For SP100 isoform 4 (UniProt P23497), the log2 fold change in assay [1] is 0.03; in assay [2], -0.007; in assay [3], -0.025; in [4] it was -0.039; with entinostat, 0.007; in the assay with vorinostat, -0.046. Further, the log2 fold change with citarinostat was -0.011; with silmitasertib, 0.059; in assay [5] it was -0.051; in assay [6] it was 0.02.
On to SUMO1 (UniProt P63165), for which the log2 fold change in assay [1] was -0.006; in assay [2] it was -0.116; in [3], 0.071; in assay [4], -0.074; with entinostat, -0.01; with vorinostat it was -0.086. The log2 fold change in the assay with citarinostat is -0.063; with silmitasertib, -0.012; in [5] it was 0.045; in [6] it was -0.087.
With STX7 (UniProt O15400), the log2 fold change is 0.036 in [1]; -0.02 in assay [2]; -0.072 in assay [3]; 0.011 in [4]; -0.028 in the assay with entinostat; -0.093 in the assay with vorinostat. Moreover, the log2 fold change is -0.002 with citarinostat, 0.017 with silmitasertib, -0.006 in [5] and 0.079 in assay [6].
As for TAF6L (UniProt Q9Y6J9), the log2 fold change in assay [1] is -0.038; in assay [2], -0.067; in [3] it was -0.061; in the assay with entinostat it was 0.033; with vorinostat, 0.248; in the assay with silmitasertib, 0.303.
Regarding TM7SF2 (UniProt O76062), the log2 fold change in assay [1] was 0.057; in assay [4], -0.276; with entinostat, 0.119.
Regarding SLC39A1 (UniProt Q9NY26), the log2 fold change in the assay with vorinostat is 0.181.
Regarding SUPT5H isoform 2 (UniProt O00267), the log2 fold change in assay [4] is -0.046.
Take SPAG9 isoform 4 (UniProt O60271): the log2 fold change is -0.101 in assay [1]; -0.164 in [2]; -0.09 in assay [3]; -0.199 in assay [4]; 0.034 with entinostat; -0.048 with citarinostat. The log2 fold change with silmitasertib was 0.014; in assay [6] it was -0.017.
On to SRFBP1 (UniProt Q8NEF9), for which the log2 fold change in assay [1] was 0.038; in [2], 0.198; in [3], 0.211; with entinostat, -0.071; in the assay with vorinostat, 0.009; with citarinostat it was 0. The log2 fold change with silmitasertib is 0.054; in assay [5], 0.122; in [6], 0.116.
In the case of SLC9A6 isoform 3 (UniProt Q92581), the log2 fold change in assay [2] was 0.009; with citarinostat, -0.066; in assay [6] it was 0.172.
For SSBP4 (UniProt Q9BWG4), the log2 fold change in assay [1] is 0.177; in assay [2] it was 0.041; in assay [3], -0.024; with entinostat, -0.084; with vorinostat it was -0.107; with citarinostat, 0.018. Besides, the log2 fold change with silmitasertib is -0.008; in assay [6] it was -0.093.
